Compound activity from PubChem BioAssay.
Most compounds without a hit are left out; they make up all but 11% or so of the library.
Pf growth 48h – P. falciparum growth inhibition at 48 hours (one generation) | P. falciparum luciferase growth in erythrocytes, 48 h | Potency, µM (highest dose often 28.7 µM), without a hit: at the top dose activity change, negative = inhibition, most hits filed as inhibitors | 5.9% of 310,000 active | AID 504832
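First compound was added to culture medium, then infected red cells at 0.1% parasitemia and 2% hematocrit (final). After incubation at 37 C under 5% CO2, luciferase detection reagent was dispensed and light output recorded.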
Pf growth 96h – P. falciparum growth inhibition at 96 hours. P. falciparum luciferase reporter growth, 96 h. Potency, µM (doses to about 28.7 µM), inactives show at the top dose activity change, negative = inhibition, usual class: inhibitors. 6.9% of 320,000 active
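Two-generation exposure (96 h) targets delayed-death phenotype. Reporter parasites carrying integrated firefly luciferase, in red cells at 2% hematocrit and 0.05% parasitemia final, kept at 37 C, 5% CO2; luminescence loss indicates inhibition.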
AMA1 RON2 block – AMA1-RON2 (P. falciparum) interaction inhibition. Potency, µM (highest dose often 58.2 µM), for the others: top-dose activity change, negative = inhibition, usual class: inhibitors. AID 720542. 0.2% of 360,000 active. AlphaScreen AMA1-biotinylated RON2 peptide binding;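 also: 0% = vehicle wells and -100% = peptide control; nearly all actives have a fitted effect of over 45% in size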
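AMA1 (3D7) with his tag at 25 nM final met compounds first, then biotinylated RON2 peptide at 25 nM; detection used donor plus acceptor beads, 10 µg/mL apiece, read by AlphaScreen after 30 min at room temperature.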
HCV inh – HCV inhibition; Huh7.5.1 HCVcc-Cre infection, luciferase reporter, 44 h; Potency, µM (doses to about 41.8 µM), inactives show at the top dose activity change, negative = inhibition, most hits filed as inhibitors; 3.4% of 340,000 active
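Compounds are dispensed onto cells plated 4 h earlier at 1,000 per well, with HCVcc-Cre virus (about 0.5 moi) added next. Following 44 h of culture, luminescent signal is measured for 15 sec after 15 min with substrate at room temperature.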
AmpC detergent – AmpC beta-lactamase inhibition with detergent present. P00811. AmpC hydrolysis of nitrocefin, absorbance 480 nm, 0.01% Triton. Potency, µM (highest dose often 114 µM), without a hit: at the highest dose activity change, negative = inhibition, usual class: inhibitors. 0.041% of 370,000 active. AID 485294;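 also: 0% = no-compound wells and -100% = no-enzyme wells; nearly all actives have a fitted effect of over 25% in size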
Target sequence (P00811 whole entry, looked up): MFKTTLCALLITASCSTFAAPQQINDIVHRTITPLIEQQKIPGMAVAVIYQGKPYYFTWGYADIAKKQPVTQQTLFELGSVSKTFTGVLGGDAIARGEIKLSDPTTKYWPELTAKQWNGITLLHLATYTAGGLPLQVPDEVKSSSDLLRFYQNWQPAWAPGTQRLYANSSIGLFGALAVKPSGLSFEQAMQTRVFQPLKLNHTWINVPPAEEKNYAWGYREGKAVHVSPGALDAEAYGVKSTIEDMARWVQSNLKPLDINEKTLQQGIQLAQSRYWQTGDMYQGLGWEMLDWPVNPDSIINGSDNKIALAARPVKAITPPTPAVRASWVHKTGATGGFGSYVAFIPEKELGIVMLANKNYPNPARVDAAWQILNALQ
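20 mM phosphate pH 7.0 + 0.01% (detergent screen) or 0.0001% Triton X-100; 5.3 nM AmpC reagent; cpd preinc 15 min RT; nitrocefin (800 uM stock) to start; A480 q20 s × 4 min; Activity was normalised to no-enzyme and no-compound control wells.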
AmpC inh no detg – inhibitors of E. coli AmpC beta-lactamase without detergent. P00811. AmpC nitrocefin hydrolysis, absorbance 480 nm, 0.0001% Triton. Potency, µM (highest dose often 57.1 µM), without a hit: at the top dose activity change, negative = inhibition, hits mostly inhibitors. 0.52% of 330,000 active. AID 485341;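 also: plate controls were no compound for no effect and no enzyme for full effect; nearly all actives have a fitted effect of over 20% in size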
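20 mM phosphate pH 7.0 + 0.01% (detergent screen) or 0.0001% Triton X-100; 5.3 nM AmpC reagent; cpd preinc 15 min RT; nitrocefin (800 uM stock) to start; A480 q20 s × 4 min; Activity was normalised to no-enzyme and no-compound control wells.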
* hit, by the source's call; ? = inconclusive; nt = not tested or not shown. Calls follow the shape of the dose curve; as a rule, active = well fitted curve in the direction sought with a large enough effect; inconclusive = small, poorly fitted or top-dose-only effect, or another doubt; inactive = no such curve, though single readings can be large; an effect the other way counts as inactive or inconclusive. Unless noted, % is scaled to controls: 0 for no effect and ±100 for the full control effect; potency is read from the fitted curve at half-maximal effect.

SMILES | Pf growth 48h | Pf growth 96h | AMA1 RON2 block | HCV inh | AmpC detergent | AmpC inh no detg
COC(=O)Nc1ccc(S(=O)(=O)Nc2ccc(C)cc2)cc1 | nt | 8% | nt | nt | ? | -26%
O=C(NCc1ccccc1Cl)c1ccc2c(c1)nnn2C1CCCC1 | nt | nt | nt | nt | -4% | nt
CCOC(=O)Cc1nn(C)c(=O)c2ccccc12 | 9% | 5.2µM* | 0% | 22% | ? | -16%
CCOC(=O)C1CCCN(c2c(NCCCN(CC)c3ccccc3)c(=O)c2=O)C1 (stereo unspecified) | ? | 21% | 4% | -2% | 2% | ?
CCOc1ccc(-c2noc(-c3ccncc3)n2)cc1OCC | 11% | 13% | -28% | ? | 1% | -7%
COc1ccc(C2CC(c3c(-c4ccccc4)c4cc(Cl)ccc4[nH]c3=O)=NN2S(C)(=O)=O)cc1OC (stereo unspecified) | 10µM* | ? | 13% | ? | -10% | 52%
COc1ccc(C2C(C(=O)Nc3ccc4c(c3)OCCO4)c3ccccc3C(=O)N2C)cc1 (stereo unspecified) | 5.2µM* | ? | 0% | 2% | 3% | -12%
OCc1cc(CO)c(O)c(CCc2ccccc2)n1 | nt | 4.7µM* | 0% | 8% | -1% | -9%
O=C(c1cc(-c2ccc3c(c2)OCO3)on1)N1CCCCC1 | 202% | 13µM* | -16% | ? | -17% | -9%
CCN(C(=O)CN1C(=O)NC(c2ccccc2)(c2ccccc2)C1=O)c1ccccc1 | 13µM* | ? | -2% | 6% | 2% | 15%
CCOc1ccc(S(=O)(=O)Nc2ccccc2C(=O)NCC2CCCO2)cc1 (stereo unspecified) | nt | 9% | 4% | 7% | -2% | -5%
CC(=O)c1cccc(NC(=O)C2CCCN2S(=O)(=O)c2cccs2)c1 (stereo unspecified) | nt | nt | 6% | nt | nt | nt
CCOc1cc(/C=N/O)ccc1OCc1ccc(F)cc1 | 26% | 3.7µM* | -1% | 7.1µM* | -8% | -4%
O=C(CCn1ccc2cc(S(=O)(=O)N3CCCC3)ccc21)NCc1cccc(Br)c1 | nt | nt | nt | nt | 17% | nt
CC(NC(=O)c1ccccc1OC(F)F)c1ccc(-n2ccnc2)cc1 (stereo unspecified) | ? | 12µM* | 1% | 15% | 2% | 114%
O=C(Nc1ccc(Br)cc1)C1CCCN1S(=O)(=O)c1cccs1 (stereo unspecified) | nt | 3.7µM* | 0% | ? | ? | -30%
Cc1nn(-c2ccccc2)c2c1C(c1ccncc1)C(C#N)=C(N)O2 (stereo unspecified) | -15% | nt | -10% | 6% | ? | -21%
Cc1cc(OCC(=O)Nc2ccc(-c3nc4cc(Cl)ccc4o3)cc2)cc(C)c1Cl | nt | nt | nt | nt | -9% | nt
COc1cccc(-n2c([S-])c(C(=O)Nc3ccc(C(F)(F)F)cc3)[n+]3ccccc23)c1 | ? | 1% | nt | nt | 5% | -9%
CCOc1ccc2ccccc2c1/C=N/n1cncn1 | -13% | 0% | -10% | 11µM* | 4% | 10%
CCOC(=O)CNC(=O)N1CCCN(S(=O)(=O)c2ccc3c(ccn3CC)c2)CC1 | nt | nt | nt | nt | 20% | nt
O=C1CSC(c2ccccc2F)N1c1ccccc1 (stereo unspecified) | -16% | 8.3µM* | 5% | ? | -7% | 0%
Cc1ccc(CNC(=O)c2ccc(Cn3cc(-c4ccc(C)cc4)nc3-c3ccncc3)cc2)cc1 | ? | ? | -11% | ? | ? | 55%
O=[N+]([O-])c1ccc(NN=Cc2cccc3ccccc23)nc1 | nt | nt | 58% | -28% | nt | nt
O=C(c1cc(-c2ccc(Cl)c(Cl)c2)on1)N1CCCCCC1 | 245% | 266% | -10% | 6% | 1% | -9%
Cc1nn2c(=O)cc(COC(=O)COc3ccc(F)cc3)nc2s1 | nt | nt | nt | nt | 6% | nt
Cc1ccc(C)c(OCCn2cc(/C=C(/C#N)C(=O)NCC3CCCO3)c3ccccc32)c1 (stereo unspecified) | 2.1µM* | 45% | -7% | -11% | -7% | 31%
